Reference: PubChem BioAssay
Potency and affinity values are given separately. Inconclusive results are not listed. Activity calls are given as the source filed them.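 Rule for the calls, unless noted: active = a dose-response fit showing signal loss, with half-maximal concentration no higher than twice the top tested dose; inconclusive = flat fit between 30% and 70% signal loss, or poor fit; inactive = the rest.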

Assays:
[1] = Cryptococcus neoformans growth inhibition, dose response, Alamar Blue, cherry-picks (AID 686998;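 active = falling signal with fitted half-maximal potency no higher than twice the top valid tested dose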); settings: 24 h; series mostly up to 35 µM
[2] = inducers of Cryptococcus neoformans cell lysis, dose response, AK release luminescence, cherry-picks (AID 687000;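 active = fitted dose curve reaches 40% lysis signal rise at or below the highest valid concentration tested for that sample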;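 note: luminescent detection of adenylate kinase leaking from lysed yeast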); settings: C. neoformans lysis, adenylate kinase release luminescence, 4 h, 100% = twice the neutral-control signal; series mostly up to 15 µM
[3] = HepG2 cell cytotoxicity, dose response, cytotoxicity control, cherry-picks, set 2 (AID 687002); settings: HepG2 viability, ATP luminescence (CellTiter-Glo), 48 h; series mostly up to 26 µM
[4] = HeLa cell cytotoxicity, dose response, cytotoxicity control, ATP luminescence, cherry-pick samples (AID 687004;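 active = a fitted half-maximal concentration no higher than twice the top valid tested dose, with signal falling as cells die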); settings: HeLa viability, ATP luminescence (CellTiter-Glo), 48 h; series mostly up to 26 µM

Measured: outcome

C[C@H]1CN([C@@H](C)CO)C(=O)Cc2cc(NC(=O)Nc3cccc4ccccc34)ccc2O[C@H]1CN(C)S(=O)(=O)c1cccs1
inactive: all assays above

Cc1cccc(NC(=O)C2NC(=O)CC2c2ccccc2)c1C (configuration not stated)
inactive: all assays above

C[C@@H]1CN([C@H](C)CO)C(=O)Cc2cc(NC(=O)CCCCCC(=O)Nc3ccccc3N)ccc2O[C@H]1CN(C)Cc1ccc2c(c1)OCO2
inactive: all assays above

CC(=O)N(C)C[C@H]1Oc2cc(C#Cc3ccc(F)cc3)ccc2S(=O)(=O)N([C@H](C)CO)C[C@@H]1C
inactive: all assays above

CC(C)NC(=O)Nc1ccc2c(c1)CC(=O)N([C@@H](C)CO)C[C@@H](C)[C@@H](CN(C)S(=O)(=O)c1ccc(Cl)cc1)O2
inactive: all assays above

C[C@@H]1CN([C@@H](C)CO)C(=O)c2cc(NS(=O)(=O)c3ccccc3)ccc2O[C@H]1CN(C)C(=O)NC1CCCCC1
inactive: all assays above

CO[C@H]1CN(C)C(=O)c2cc(NS(=O)(=O)CC(F)(F)F)ccc2OC[C@H](C)N(Cc2cccnc2)C[C@@H]1C
inactive: all assays above

Cc1noc(C)c1S(=O)(=O)N(C)C[C@@H]1Oc2c(NC(=O)c3cnccn3)cccc2C(=O)N([C@@H](C)CO)C[C@@H]1C
inactive: all assays above

C[C@@H]1CCCCO[C@H](CN(C)Cc2ccncc2)[C@@H](C)CN([C@H](C)CO)C(=O)c2cc(N(C)C)ccc2O1
inactive: all assays above

CN1CCN(C(=O)CN(c2ccc(I)cc2)S(=O)(=O)c2ccccc2)CC1
inactive: all assays above

CC(Sc1ncnc2c1cnn2-c1ccccc1)C(=O)Nc1ccc(N2CCOCC2)cc1 (configuration not stated)
inactive: all assays above

COCC#Cc1cnc2c(c1)C(=O)N([C@@H](C)CO)C[C@@H](C)[C@@H](CN(C)C(=O)C1CC1)O2
inactive: all assays above

CO[C@@H](CN(C)Cc1ccc2c(c1)OCO2)[C@@H](C)CN(C(=O)c1ccccc1)[C@H](C)CO
inactive: all assays above

CN1C(=O)c2cc(NS(=O)(=O)c3cccc(F)c3)ccc2OC[C@@H]2O[C@@H](CC(=O)O)CC[C@H]21
inactive: all assays above

C[C@@H]1CN([C@H](C)CO)C(=O)c2cc(N(C)C)ccc2O[C@@H]1CN(C)C(=O)Nc1ccc(C(F)(F)F)cc1
inactive: all assays above

C[C@H]1CN([C@@H](C)CO)C(=O)CCCn2nncc2CO[C@@H]1CN(C)Cc1cccc(C(F)(F)F)c1
inactive: all assays above

Cc1noc(C)c1NC(=O)Nc1ccc2c(c1)C(=O)N([C@H](C)CO)C[C@@H](C)[C@H](CN(C)C(=O)Nc1ccc(F)cc1)OCCCC[C@@H](C)O2
inactive: all assays above

O=C(C[C@@H]1CC[C@@H]2[C@H](COC[C@H](O)CN2Cc2cccc(C(F)(F)F)c2)O1)NCc1ccc(Cl)cc1
inactive: all assays above

O=C(CSc1ncnc2c1cnn2-c1ccc(Cl)cc1)NCc1ccc2c(c1)OCO2
inactive: all assays above

CC(C)CC#Cc1cnc2c(c1)C(=O)N([C@H](C)CO)C[C@@H](C)[C@@H](CN(C)C(=O)c1ccc3c(c1)OCO3)O2
inactive: all assays above

Cc1noc(C)c1NC(=O)Nc1cccc2c1O[C@@H](CN(C)S(=O)(=O)c1cn(C)cn1)[C@@H](C)CN([C@@H](C)CO)C2=O
inactive: all assays above

CC(C)NC(=O)Nc1ccc2c(c1)C(=O)N([C@@H](C)CO)C[C@@H](C)[C@H](CN(C)C(=O)Cc1ccccc1)OCCCC[C@@H](C)O2
inactive: all assays above

CCC(=O)N(C)C[C@H]1Oc2cc(C#CC(C)(C)O)ccc2S(=O)(=O)N([C@@H](C)CO)C[C@@H]1C
inactive: all assays above

COCC#Cc1cnc2c(c1)C(=O)N([C@H](C)CO)C[C@H](C)[C@H](CN(C)C(=O)C1CC1)O2
inactive: all assays above

CC(C)(C)C(=O)N1CCCC1C(=O)Nc1ccccc1 (configuration not stated)
inactive: all assays above

COc1ccc(CN(C)C[C@@H]2OCCCC[C@H](C)Oc3ccc(N(C)C)cc3C(=O)N([C@H](C)CO)C[C@@H]2C)cc1
inactive: all assays above

C[C@H](NC(=O)C[C@@H]1C=C[C@H](NC(=O)CN2CCOCC2)[C@@H](CO)O1)c1ccccc1
inactive: all assays above

Cc1noc(C)c1S(=O)(=O)Nc1ccc2c(c1)C(=O)N([C@H](C)CO)C[C@H](C)[C@H](CN(C)Cc1ccncc1)O2
inactive: all assays above

C[C@@H]1CCCCO[C@H](CN(C)C(=O)c2ccncc2)[C@H](C)CN([C@H](C)CO)C(=O)c2cc(NC(=O)CCC(F)(F)F)ccc2O1
inactive: all assays above

C[C@H](CO)N1C[C@H](C)[C@H](CN(C)Cc2cccnc2)Oc2ncc(C#CC3(O)CCCC3)cc2C1=O
inactive: all assays above

COc1ccccc1C(=O)N1C[C@H]2[C@@H](c3ccccc31)[C@@H](CO)N2C(=O)Cc1ccccc1
inactive: all assays above

COc1ccc(NC(=O)N(C)C[C@H]2OCCCC[C@@H](C)Oc3ccc(N(C)C)cc3C(=O)N([C@H](C)CO)C[C@H]2C)cc1
inactive: all assays above

CCC(=O)N1CCN(c2ccccc2NC(=S)NC(=O)c2cccc([N+](=O)[O-])c2)CC1
inactive: all assays above

C[C@@H](NC(=O)C[C@H]1CC[C@@H](NC(=O)Cc2ccccn2)[C@@H](CO)O1)c1ccccc1
inactive: all assays above

CN1CCN(C(=O)C[C@@H]2CC[C@H]3[C@@H](COC[C@H](O)CN3C(=O)Cc3ccccc3)O2)CC1
inactive: all assays above

COc1cccc(S(=O)(=O)N(C)C[C@@H]2Oc3ncc(-c4cccc(F)c4)cc3C(=O)N([C@H](C)CO)C[C@@H]2C)c1
inactive: all assays above

C[C@@H]1CN([C@@H](C)CO)C(=O)c2cc(NS(=O)(=O)c3ccc(F)cc3)ccc2O[C@@H](C)CCCCO[C@@H]1CN(C)Cc1ccc2c(c1)OCO2
inactive: all assays above

CNC(=O)C[C@@H]1CC[C@@H]2[C@H](COC[C@H](O)CN2S(=O)(=O)c2cccc(Cl)c2)O1
inactive: all assays above

C[C@@H]1CN([C@@H](C)CO)C(=O)c2cc(NS(=O)(=O)c3cn(C)cn3)ccc2O[C@@H]1CN(C)C(=O)Nc1cccc2ccccc12
inactive: all assays above

COc1ccc(C#Cc2ccc3c(c2)O[C@H](CN(C)C(=O)Nc2cccc(OC)c2)[C@H](C)CN([C@@H](C)CO)S3(=O)=O)cc1
inactive: all assays above

C[C@@H]1CCCCO[C@H](CN(C)C(=O)Nc2ccc(F)cc2)[C@H](C)CN([C@@H](C)CO)C(=O)c2cc(NS(=O)(=O)c3ccc(Cl)cc3)ccc2O1
inactive: all assays above

Cc1ccc(S(=O)(=O)N[C@@H]2CCCN(Cc3cccc(OCCO)c3)C2)cc1
inactive: all assays above

CCCNC(=O)C[C@@H]1CC[C@@H]2[C@@H](COc3ccc(NC(=O)CCC)cc3C(=O)N2C)O1
inactive: all assays above

O=C(NC1CCCC1)N1CCCCN2[C@H](CO)[C@H](c3ccc(-c4cncnc4)cc3)[C@@H]2C1
inactive: all assays above

O=C(NC1CCCCC1)N[C@@H]1CC[C@@H](CCNS(=O)(=O)c2ccc(Cl)cc2)O[C@H]1CO
inactive: all assays above

CCNC(=O)C[C@@H]1CC[C@H]2[C@@H](COC[C@@H](O)CN2S(=O)(=O)c2ccccc2F)O1
inactive: all assays above

O=C([C@H]1[C@H](CO)[C@H]2Cn3c(cccc3=O)[C@@H]1N2Cc1cccc(Cl)c1)N1CCOCC1
inactive: all assays above

O=C(C[C@@H]1CC[C@H]2[C@@H](COC[C@H](O)CN2Cc2ccccc2F)O1)NC1CCC1
inactive: all assays above
